Data from PubChem BioAssay AID720576 (National Center for Advancing Translational Sciences (NCATS), 2013).
The other results are listed elsewhere or left out. A call without a number means that no potency is given here. Records with an inconclusive call do not appear. Calls of active or inactive are those of the source. Calls come from the whole dose curve; as a rule, active = well fitted inhibition curve with a large enough effect; inconclusive = small, poorly fitted or top-dose-only effect; inactive = no such curve, though single readings can be large or run the other way.

test: qHTS Assay for Inhibitors of Hepatitis C Virus (HCV): Cytotoxicity Counterscreen for Cherry-picked Compounds; settings: HCV host cell line cytotoxicity counterscreen; series mostly up to 41.8 µM
Description: Hepatitis C virus (HCV) infects about 200 million people in the world. Many infected people progress to chronic liver disease including cirrhosis with a risk of developing liver cancer. To date, there is no effective vaccine for hepatitis C. Current therapy based on interferon is only effective in about half of the patients and is associated with significant adverse effects. The fraction of people with HCV who can complete a successful treatment is estimated to be no more than 10 percent. Recent development of direct-acting antivirals against HCV, such as protease and polymerase inhibitors, is promising but still requires combination with peginterferon and ribavirin for maximal efficacy. In addition, these agents are associated with high rate of resistance and many have significant side effects. Due to the lack of a culture system for infectious HCV, the search for new HCV drugs has been greatly hampered. […] High-throughput screening (HTS) with an infectious HCV system would cover the complete spectrum of potentially druggable targets in all stages of HCV lifecycle, and would have more biological relevance than other cell-based assays. Moreover, targeting several key processes in the viral life cycle may not only increase antiviral efficacy; more importantly, it may also reduce the capacity of the virus to develop resistance to the compound.
The goal of this project is to identify novel HCV inhibitors as new therapies for hepatitis C, using a highly sensitive and specific assay platform based on a HCV infectious cell culture system established in the laboratory and adapted for high-throughput HCV drug screen. The primary assay was used to screen the MLPCN compound library and potential inhibitors were cherry picked for confirmation and further characterization. To evaluate the cytotoxic effect of the selected compounds, a secondary cell based counterscreen using the Promega CellTiter Glo reagent and Huh cell line was developed. The data herein is the result of the Cytotoxicity counterscreen against the cherry picked compounds. No significant activity is the desired outcome for this assay.
NIH Chemical Genomics Center [NCGC]
NIH Molecular Libraries Probe Centers Network [MLPCN]
Assay Submitter (PI): Jake Liang, NIDDK
Cells were plated in a 1536-wel tissue culture grade plates at a final concentration of 1,000 cells/well (3 uL volume). The assay plate was culture for 4 h. Then 23 nL of compounds from the library collection was added to each well and incubated for 44 h at 37C, 5% CO2. A volume of 4.5 uL CellTiterGlo reagent was to each well and the plates were incubated at room temperature for 15 min. The luminescence signal was read for 15 sec using the PerkinElmer ViewLux plate reader.
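Note: 44 h compound exposure; nearly all actives have a fitted effect of over 55% in size.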

SMILES	Potency
CCCOc1ccc(C(=O)C(CCC(CNCC)C(=O)c2ccc(OCCC)cc2)CNCC)cc1 (stereo not drawn)	7.91 µM (active)
COCCCn1c(SCc2cccc(OC)c2)nc2cc(OC)c(OC)cc2c1=N	inactive
CN(C)c1nc(N)nc(CSc2nnnn2-c2cccc3ccccc23)n1	6.28 µM (active)
COc1ccc(NC(=O)c2sc(N3CCOCC3)nc2-c2ccccc2)c(OC)c1	inactive
N#C/C(=C1\CCCN1)c1nc(-c2ccccc2)cs1	inactive
Cc1cc(-c2cccs2)nc(-n2cccc2)n1	inactive
O=S(=O)([N-]c1nc2ccccc2nc1-[n+]1ccc(Cc2ccccc2)cc1)c1ccc(Br)s1	inactive
Cc1ccc(C)c(N2CCN(C(=O)CCCCCn3c(=S)[nH]c4ccc(N5CCOCC5)cc4c3=O)CC2)c1	9.95 µM (active)
Cc1c(-c2cccc(Cl)c2)nc2ccccc2c1C(=O)OCC(=O)N(C)C1CCS(=O)(=O)C1 (stereo not drawn)	inactive
CC(C)(C)c1ccc(Oc2ccc(N)cc2)cc1	inactive
COc1ccc(OCCNC(=O)c2cc(C3CC3)nc3c2cnn3C(C)C)cc1	inactive
CCCc1nc2ccccc2c(C(=O)OCc2nnc(-c3cc(OC)c(OC)c(OC)c3)o2)c1CC	inactive
COc1ccc(C(C(=O)NC2CCCCC2)N(C(=O)CCl)c2ccccc2Cl)cc1 (stereo not drawn)	2.5 µM (active)
